This is an account of results in PubChem BioAssay (NCI).

Where “and” joins values, the source holds several entries; their conditions need not be identical. Equal entries are not always repeated. The panel holds about 83,000 compounds, 20% with a hit somewhere; the sample as a whole holds those more often.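 Growth was measured after 48 h exposure to one concentration of compound in 96-well plates. Values under 10 count as active.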 Calls of active or inactive are those of the source.

This experiment has as its system HL-60(TB) leukemia. Description: NCI-60 one-dose screen, 48 h (100 = growth as untreated, 0 = no growth, -100 = all killed). To be noted: 10 µM unless noted.
On to `NNc1ccc2ccccc2c1`, for which the growth was 98.4% (inactive) and 108% (inactive). The figure for `Cc1cccc(/C=C\C(=O)c2ccccc2)c1` is 98.8% (inactive) and 58.7% (inactive); for `NC(=S)N1N=C(c2ccccc2)CC1c1cn(-c2ccccc2)nc1-c1ccc(OCc2ccccc2)cc1` (stereo unspecified) it is 114% (inactive); for `N#Cc1c(N)nc(N)nc1Nc1ccc(Br)cc1` it is 93.3% (inactive). For `CCc1ncnc2c1ccn2C(C)c1ccc(OC)c(F)c1` (stereo unspecified), the growth was 31.7% (inactive). The figure for `O=C(NNc1ccccc1)c1ccccc1` is 7.78% (active) and -1.5% (active).

With `O=C(C[n+]1cccc2cc(Cl)ccc21)c1ccc2c(c1)CCCC2`, the growth is -28.3% (active). The value for `COc1ccc2c(c1)[nH]c(=O)c1c3cc(OC)c(OC)cc3cn21` was -18.9% (active); that for `COc1ccc(-c2coc3c(CO)c(O)ccc3c2=O)cc1` was -24.9% (active). The value for `O=c1ccn2nc3ccccc3c2[nH]1` was 93.1% (inactive). The value for `CC1=C([Se]CC(OC(=O)CC[Se]c2ccccc2)C(=O)NCCCCCC(=O)OCc2ccccc2)C(=O)c2ccccc2C1=O` (stereo unspecified) was 15.5% (inactive).
